Bim-Mcl-1 = human Bim-Mcl-1 interaction inhibition. inhibition, % at 10 µM. 190,000 compounds, 0.1% hits. Bead-based flow cytometry, Bim peptide-Mcl-1 binding. Q07820; in the data active = inhibition above about 40%
Mcl1-Noxa inh = disrupts binding of human Mcl-1 to Noxa peptide | Q07820 | TR-FRET Mcl-1/Noxa peptide binding, 2 h | inhibition, % at 21.7 µM | 220,000 compounds, 1.5% hits;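 active = compounds that cut the protein-peptide binding signal by more than 50% relative to plate controls in a single-dose test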;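 note: His-tagged Mcl-1 with rhodamine Noxa BH3 peptide and terbium anti-His antibody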
Mcl1 Bid PPI = disrupts binding of human Mcl-1 to Bid peptide. AID 1021. 220,000 compounds, 0.97% hits. inhibition, % at 21.7 µM. TR-FRET Mcl-1/Bid-Dy647 peptide binding, 1536-well;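 active = compounds that cut the binding signal by more than half at the single screening dose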;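 note: His-tagged Mcl-1 with europium anti-His antibody binding Bid BH3 peptide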
NOD2 RIPK2 PPI = inhibitors of human NOD2-RIPK2 interaction; CHO BLA complementation NOD2-RIPK2, CCF4 ratio; inhibition, % at 4.98 µM; 360,000 compounds, 0.38% hits; in the data active = inhibition above about 21%
TLR9-MyD88 block = TLR9-MyD88 interaction inhibition. CHO BLA complementation TLR9-MyD88, CCF4 FRET ratio. inhibition, % at 4.98 µM. 340,000 compounds, 0.21% hits. AID 504734;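 active = inhibition above the mean over all tested compounds plus 3 SD, cut at about 21% in these data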
Target sequence (Q99836 whole entry, looked up): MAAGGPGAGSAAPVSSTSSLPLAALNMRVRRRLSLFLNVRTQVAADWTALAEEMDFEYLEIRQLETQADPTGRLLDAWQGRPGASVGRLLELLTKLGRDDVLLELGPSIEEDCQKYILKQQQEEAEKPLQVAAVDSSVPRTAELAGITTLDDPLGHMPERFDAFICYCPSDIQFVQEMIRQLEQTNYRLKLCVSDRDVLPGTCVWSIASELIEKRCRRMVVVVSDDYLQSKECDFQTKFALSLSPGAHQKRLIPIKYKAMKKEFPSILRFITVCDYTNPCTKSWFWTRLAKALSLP
Target sequence (Q9NR96 whole entry, looked up): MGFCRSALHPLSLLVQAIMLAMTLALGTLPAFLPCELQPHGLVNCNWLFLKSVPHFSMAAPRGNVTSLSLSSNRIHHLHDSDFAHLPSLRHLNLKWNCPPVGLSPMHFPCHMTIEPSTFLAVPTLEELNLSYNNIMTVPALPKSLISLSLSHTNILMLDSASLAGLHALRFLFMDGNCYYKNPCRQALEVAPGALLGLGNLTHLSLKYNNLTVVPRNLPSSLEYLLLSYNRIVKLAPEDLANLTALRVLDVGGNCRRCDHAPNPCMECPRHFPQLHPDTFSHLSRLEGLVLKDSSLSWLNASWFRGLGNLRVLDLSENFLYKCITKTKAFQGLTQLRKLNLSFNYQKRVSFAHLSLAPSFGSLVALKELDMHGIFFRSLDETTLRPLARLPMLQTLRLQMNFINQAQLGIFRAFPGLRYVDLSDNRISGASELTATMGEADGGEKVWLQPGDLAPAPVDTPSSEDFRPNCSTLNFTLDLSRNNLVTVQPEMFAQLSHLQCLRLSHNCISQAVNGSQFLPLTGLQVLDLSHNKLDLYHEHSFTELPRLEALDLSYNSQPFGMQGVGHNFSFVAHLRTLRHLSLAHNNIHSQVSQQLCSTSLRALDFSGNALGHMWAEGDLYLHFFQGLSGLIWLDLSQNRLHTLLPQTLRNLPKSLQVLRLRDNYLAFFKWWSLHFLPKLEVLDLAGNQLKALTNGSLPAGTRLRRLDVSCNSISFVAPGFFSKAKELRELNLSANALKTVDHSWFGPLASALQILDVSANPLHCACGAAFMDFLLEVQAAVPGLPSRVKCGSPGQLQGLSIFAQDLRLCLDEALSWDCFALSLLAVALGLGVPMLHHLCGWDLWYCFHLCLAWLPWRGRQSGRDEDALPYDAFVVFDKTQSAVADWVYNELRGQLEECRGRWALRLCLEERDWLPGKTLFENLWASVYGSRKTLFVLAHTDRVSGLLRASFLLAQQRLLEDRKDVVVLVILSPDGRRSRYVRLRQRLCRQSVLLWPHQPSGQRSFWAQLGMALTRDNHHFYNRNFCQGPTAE
TLR4-MyD88 BLA = blocks binding of human TLR4 to MyD88 | O00206+Q99836 | HeLa CL3-4 TLR4/MyD88 BLA complementation, FRET ratio | inhibition, % at 8.4 µM | 200,000 compounds, 0.18% hits | AID 861; in the data active = inhibition above about 25%
TLR4-MyD88 conf = confirmation of human TLR4-MyD88 binding inhibitors | AID 941 | inhibition, % at 8.4 µM | 350 compounds, 50% hits | shares compounds with TLR4-MyD88 BLA | HeLa CL3-4 BLA complementation, CCF4 FRET ratio;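 active = mean inhibition across three repeat runs above about 25% carried over from the earlier screen, limit read from the data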
BLA inhibitor ct = counter-screen for TLR4-MyD88 inhibitors: beta-lactamase reporter inhibitors. HeLa BLA reporter, CCF4 FRET ratio. 350 compounds, 63% hits. shares compounds with TLR4-MyD88 BLA. AID 1237. inhibition, % at 8.4 µM;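 active = mean inhibition over three repeats above about 26% taken from the earlier screen, limit read from the data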;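 note: HeLa cells stably expressing beta-lactamase reporter as counterscreen for TLR4-MyD88 inhibitors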
TLR9-MyD88 cf = confirmation of human TLR9-MyD88 binding inhibitors | CHO TLR9/MyD88 BLA complementation, CCF4 FRET ratio | 680 compounds, 51% hits | shares compounds with TLR9-MyD88 block | AID 540250 | inhibition, % at 4.98 µM;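 active = mean inhibition across three repeats above about 21% taken from the earlier screen, limit read from the data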;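 note: blue over green emission ratio reports constitutive TLR9 MyD88 association via BLA complementation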
BLA counter-1 = non-selective beta-lactamase inhibitors in TLR9-MyD88 counter-screen | shares compounds with TLR9-MyD88 block | CHO-BLA cells, CCF4 FRET ratio, BLA reporter | inhibition, % at 4.98 µM | AID 540251 | 680 compounds, 7% hits;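 active = mean inhibition above a 50% cutoff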;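 note: counterscreen of TLR9-MyD88 hits on CMV-driven BLA in CHO-K1 cells; higher means less blue over green ratio so more BLA blockade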
TLR9 CHO cytotox = CHO cell toxicity counter-screen for TLR9-MyD88 inhibitors; shares compounds with TLR9-MyD88 block; TLR9-MyD88 CHO cells cytotoxicity, luminescence; inhibition, % at 4.98 µM; 680 compounds, 39% hits; AID 588336; in the data active = inhibition above about 11%
NOD2-RIPK2 conf = confirmation of human NOD2-RIPK2 interaction inhibitors. CHO cells, NOD2-RIPK2 BLA complementation, CCF4 FRET. inhibition, % at 4.98 µM. shares compounds with NOD2 RIPK2 PPI. 1,200 compounds, 70% hits;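 active = mean inhibition across replicates above a set limit taken from the earlier primary screen, cut at about 21% in these data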
BLA counter-2 = NOD2-RIPK2 counterscreen BLA reporter activity; 1,200 compounds, 57% hits; CHO BLA reporter, CCF4 FRET ratio; inhibition, % at 4.98 µM; shares compounds with NOD2 RIPK2 PPI;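 active = mean inhibition above the low-control mean inhibition plus three low-control SD, cut at about 11% in these data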
Each line names hits and unclear results; the compound was inactive in the other large screens (follow-up assays come after a bar, where shown). Only some compounds are listed: those with a hit (about 1.8% of all), similar ones and a draw of the others.

O=C(NC1C/C(=N/O)c2cc3c(cc21)OCO3)C(F)(F)F (stereo not drawn)	none
OC12CC3C[C@H](C1)C(N1CCOCC1)[C@@H](C3)C2 (stereo partly drawn)	none (no result: Bim-Mcl-1, Mcl1-Noxa inh, Mcl1 Bid PPI, TLR4-MyD88 BLA)
CCOC(=O)C1(CCC(=O)OCc2ccccc2)CCCCC1=O (stereo not drawn)	none (no result: Bim-Mcl-1, Mcl1-Noxa inh, Mcl1 Bid PPI, TLR4-MyD88 BLA)
COc1ccc(C(=O)c2sc3nc(C)cc(-c4cccs4)c3c2N)cc1	NOD2 RIPK2 PPI 64, TLR9-MyD88 block 56, TLR4-MyD88 BLA 34 | TLR4-MyD88 conf inactive | BLA inhibitor ct inactive | TLR9-MyD88 cf 45 | BLA counter-1 inactive | TLR9 CHO cytotox inactive | NOD2-RIPK2 conf 37 | BLA counter-2 71
CCN(CC)c1ccc(S(=O)(=O)N2CCOCC2)cc1NC(=O)CSc1n[nH]c(N)n1	none (no result: Bim-Mcl-1, TLR4-MyD88 BLA)
COC(=O)c1sc2nc(N3CCCCC3)c3c(c2c1N)CCCC3	none
COc1ccc(Cn2cc3c(-c4ccc(F)cc4)nnc-3c3cc(OC)c(OC)cc32)cc1	NOD2 RIPK2 PPI 63, TLR9-MyD88 block 50, TLR4-MyD88 BLA 28 | TLR4-MyD88 conf 25 | BLA inhibitor ct 41 | TLR9-MyD88 cf 31 | BLA counter-1 inactive | TLR9 CHO cytotox inactive | NOD2-RIPK2 conf 66 | BLA counter-2 72
CCOC(=O)c1c(NC(=O)c2ccccc2Cl)sc2c1CCc1ccccc1-2	none
COc1cc(NC(=O)c2ccccc2)c(OC)cc1NC(C)=O	none
CCC(C(=O)NCCc1ccc(OC)cc1OC)n1nc(C)n2c(cc3occc32)c1=O (stereo not drawn)	none (no result: Bim-Mcl-1, Mcl1-Noxa inh, Mcl1 Bid PPI, TLR4-MyD88 BLA)
Cc1ccc(-n2ncc(Br)c(Br)c2=O)cc1	NOD2 RIPK2 PPI 32, TLR9-MyD88 block 24, TLR4-MyD88 BLA 27 | TLR4-MyD88 conf inactive | BLA inhibitor ct inactive | TLR9-MyD88 cf 27 | BLA counter-1 inactive | TLR9 CHO cytotox 101 | NOD2-RIPK2 conf 45 | BLA counter-2 inactive
CCCN(CCC)CC(O)Cn1cc(/C=C/C(=O)c2cccs2)c2ccccc21 (stereo not drawn)	NOD2 RIPK2 PPI 39, TLR9-MyD88 block 40, TLR4-MyD88 BLA 39 | TLR4-MyD88 conf 32 | BLA inhibitor ct 63 | TLR9-MyD88 cf 21 | BLA counter-1 inactive | TLR9 CHO cytotox inactive | NOD2-RIPK2 conf 46 | BLA counter-2 44
O=[N+]([O-])c1ccc(-c2nc(-c3cccs3)c(-c3cccs3)[nH]2)cc1	NOD2 RIPK2 PPI 33, TLR9-MyD88 block 31, TLR4-MyD88 BLA 28 | TLR4-MyD88 conf inactive | BLA inhibitor ct 49 | TLR9-MyD88 cf inactive | BLA counter-1 inactive | TLR9 CHO cytotox inactive | NOD2-RIPK2 conf 36 | BLA counter-2 37
O=C1c2cccc3c(N4CCCCC4)ccc(c23)C(=O)N1c1cccc(O)c1	NOD2 RIPK2 PPI 54, TLR9-MyD88 block 42, TLR4-MyD88 BLA 50 | TLR4-MyD88 conf 35 | BLA inhibitor ct 55 | TLR9-MyD88 cf 35 | BLA counter-1 inactive | TLR9 CHO cytotox 11 | NOD2-RIPK2 conf 61 | BLA counter-2 68
CCOc1ccc(C(=O)NCC(=O)NCC(c2ccco2)N2CCCCC2)cc1 (stereo not drawn)	none (no result: Bim-Mcl-1, Mcl1-Noxa inh, Mcl1 Bid PPI, TLR4-MyD88 BLA)
COc1ccc(/C=c2/sc3n(c2=O)C(c2ccccc2OC)C2=C(N=3)c3ccccc3CC2)cc1O (stereo not drawn)	NOD2 RIPK2 PPI 35, TLR4-MyD88 BLA 27 | TLR4-MyD88 conf inactive | BLA inhibitor ct 45 | NOD2-RIPK2 conf 26 | BLA counter-2 31
CC1=NN(c2ccc(Cl)c(C(=O)O)c2)C(=O)/C1=C\c1ccc(-c2ccc(C(=O)O)cc2)o1	none
O=C(COc1ccccc1)NC1CCCc2ccccc21 (stereo not drawn)	none
CC(=O)Nc1nc2n(n1)C(c1ccc(F)cc1)C=C(c1ccccc1)N2 (stereo not drawn)	NOD2 RIPK2 PPI 41, TLR9-MyD88 block 41, TLR4-MyD88 BLA 34 | TLR4-MyD88 conf 36 | BLA inhibitor ct 56 | TLR9-MyD88 cf inactive | BLA counter-1 inactive | TLR9 CHO cytotox inactive | NOD2-RIPK2 conf inactive | BLA counter-2 inactive
Cc1ccc(-c2ccc(CN3C(CC(C)C)C(=O)N(Cc4cn(CC5CCCCC5)nn4)CCS3(=O)=O)cc2)cc1 (stereo not drawn)	none (no result: Bim-Mcl-1, Mcl1-Noxa inh, Mcl1 Bid PPI, TLR4-MyD88 BLA)
Cc1c(Nc2cc(Cl)c3nonc3c2[N+](=O)[O-])c(=O)n(-c2ccccc2)n1C	NOD2 RIPK2 PPI 84, TLR9-MyD88 block 50, TLR4-MyD88 BLA 38 | TLR4-MyD88 conf 29 | BLA inhibitor ct inactive | TLR9-MyD88 cf 48 | BLA counter-1 inactive | TLR9 CHO cytotox 98 | NOD2-RIPK2 conf 56 | BLA counter-2 31
COc1cc(NC(=O)Nn2cnnc2)cc(OC)c1OC	none (no result: Bim-Mcl-1, Mcl1-Noxa inh, Mcl1 Bid PPI, TLR4-MyD88 BLA)
CCN(C(=O)COC(=O)c1cc(=O)[nH]c2ccccc12)C1CCS(=O)(=O)C1 (stereo not drawn)	none (no result: Bim-Mcl-1, TLR4-MyD88 BLA)
Nc1ccc2c(C(F)(F)F)cc(=O)oc2c1	NOD2 RIPK2 PPI 51, TLR9-MyD88 block 55, TLR4-MyD88 BLA 49 | TLR4-MyD88 conf 41 | BLA inhibitor ct 66 | TLR9-MyD88 cf 36 | BLA counter-1 inactive | TLR9 CHO cytotox inactive | NOD2-RIPK2 conf 64 | BLA counter-2 68
O=C(OCCN1C(=O)c2cccc3c(N4CCOCC4)ccc(c23)C1=O)c1ccccc1Cl	NOD2 RIPK2 PPI 53, TLR9-MyD88 block 40, TLR4-MyD88 BLA 41 | TLR4-MyD88 conf 46 | BLA inhibitor ct 65 | NOD2-RIPK2 conf 54 | BLA counter-2 60
C=CCN1C(=O)c2cccc3c(N4CCCCC4)ccc(c23)C1=O	NOD2 RIPK2 PPI 22, TLR4-MyD88 BLA 51 | TLR4-MyD88 conf 36 | BLA inhibitor ct 61 | NOD2-RIPK2 conf 61 | BLA counter-2 64
CC(C)CNC(=O)COC(=O)c1c2c(nc3ccccc13)/C(=C/c1cccs1)CC2	NOD2 RIPK2 PPI 38, TLR9-MyD88 block 32, TLR4-MyD88 BLA 45 | TLR4-MyD88 conf 43 | BLA inhibitor ct 71 | TLR9-MyD88 cf 41 | BLA counter-1 inactive | TLR9 CHO cytotox inactive | NOD2-RIPK2 conf 65 | BLA counter-2 73
